Experimental findings from paper PMC7862700, “An all-to-all approach to the identification of sequence-specific readers for epigenetic DNA modifications on cytosine” are described below.

Holding throughout (experiment): DAPPL (digital affinity profiling via proximity ligation, sequencing); 10 mM Tris-HCl pH 7.5, 50 mM NaCl, 1 mM DTT, 4% glycerol, room temperature, 30 min; GST-TFs on glutathione beads, 16-mer random dsDNA library, 0.1% formaldehyde crosslink after washing; high values mean tight binding
Holding throughout (conditions): protein: recombinant; tags: N-terminal GST; dsDNA, one strand shown

Test [1] addresses T1, FLI1 (Homo sapiens, UniProt Q01543 1-452).
T1 sequence: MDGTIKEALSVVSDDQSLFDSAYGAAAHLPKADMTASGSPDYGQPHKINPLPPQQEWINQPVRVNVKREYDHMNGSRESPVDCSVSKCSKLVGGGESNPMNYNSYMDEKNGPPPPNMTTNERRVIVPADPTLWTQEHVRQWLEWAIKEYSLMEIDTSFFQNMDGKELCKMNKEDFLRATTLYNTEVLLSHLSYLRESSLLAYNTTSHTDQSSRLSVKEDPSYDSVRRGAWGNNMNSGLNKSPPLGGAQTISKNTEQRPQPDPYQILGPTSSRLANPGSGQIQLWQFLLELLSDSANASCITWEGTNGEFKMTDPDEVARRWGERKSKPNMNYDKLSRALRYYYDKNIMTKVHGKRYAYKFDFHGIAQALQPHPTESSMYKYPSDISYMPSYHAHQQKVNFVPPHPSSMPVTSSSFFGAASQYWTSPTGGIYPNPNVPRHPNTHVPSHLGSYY
The procedure, abridged:
(§1)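 Each value of binding signal is a hexamer's read frequency for a factor divided by the same hexamer's frequency in the tag-only sample. Barcoded, bead-captured GST fusions of human transcription factors made in yeast were pooled with that sample and incubated with 200 nmole of a random double-stranded 16-mer DNA library in Tris/NaCl/DTT/glycerol buffer at room temperature for 30 min. Washing, 0.1% formaldehyde crosslinking, proximity ligation, PCR and Illumina NextSeq500 sequencing followed.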

The target of test [2] is T2, ELK1 (Homo sapiens, UniProt P19419 1-428).
T2 sequence: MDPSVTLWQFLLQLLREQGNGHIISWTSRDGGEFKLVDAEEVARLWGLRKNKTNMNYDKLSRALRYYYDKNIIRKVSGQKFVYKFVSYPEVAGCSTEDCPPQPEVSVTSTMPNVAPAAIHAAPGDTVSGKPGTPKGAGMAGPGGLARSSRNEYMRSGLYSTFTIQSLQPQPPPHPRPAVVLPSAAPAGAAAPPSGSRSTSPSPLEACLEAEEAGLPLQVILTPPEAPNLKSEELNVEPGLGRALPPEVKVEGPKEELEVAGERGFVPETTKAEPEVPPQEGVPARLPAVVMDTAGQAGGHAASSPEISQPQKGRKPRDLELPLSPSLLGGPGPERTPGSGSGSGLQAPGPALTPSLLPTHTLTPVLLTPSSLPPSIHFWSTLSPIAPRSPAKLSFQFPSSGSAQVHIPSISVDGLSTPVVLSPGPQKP
The procedure, abridged: as §1

For test [3], the target named is T3, GABPA (Homo sapiens, UniProt Q06546 1-454).
T3 sequence: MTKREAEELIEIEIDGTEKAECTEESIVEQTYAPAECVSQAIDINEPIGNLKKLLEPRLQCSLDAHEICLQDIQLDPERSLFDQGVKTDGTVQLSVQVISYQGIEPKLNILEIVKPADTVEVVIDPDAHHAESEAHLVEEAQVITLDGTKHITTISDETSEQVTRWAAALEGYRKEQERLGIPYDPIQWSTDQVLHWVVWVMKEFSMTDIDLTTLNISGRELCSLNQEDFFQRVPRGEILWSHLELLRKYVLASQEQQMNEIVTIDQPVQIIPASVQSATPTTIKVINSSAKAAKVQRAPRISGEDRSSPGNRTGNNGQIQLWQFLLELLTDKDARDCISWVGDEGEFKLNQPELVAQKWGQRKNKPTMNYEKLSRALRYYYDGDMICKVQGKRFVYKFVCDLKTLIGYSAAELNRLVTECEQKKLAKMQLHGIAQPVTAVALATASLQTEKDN
Put shortly:
as §1

Test [4] concerns the target T4, ERG (Homo sapiens, UniProt P11308 1-479).
T4 sequence: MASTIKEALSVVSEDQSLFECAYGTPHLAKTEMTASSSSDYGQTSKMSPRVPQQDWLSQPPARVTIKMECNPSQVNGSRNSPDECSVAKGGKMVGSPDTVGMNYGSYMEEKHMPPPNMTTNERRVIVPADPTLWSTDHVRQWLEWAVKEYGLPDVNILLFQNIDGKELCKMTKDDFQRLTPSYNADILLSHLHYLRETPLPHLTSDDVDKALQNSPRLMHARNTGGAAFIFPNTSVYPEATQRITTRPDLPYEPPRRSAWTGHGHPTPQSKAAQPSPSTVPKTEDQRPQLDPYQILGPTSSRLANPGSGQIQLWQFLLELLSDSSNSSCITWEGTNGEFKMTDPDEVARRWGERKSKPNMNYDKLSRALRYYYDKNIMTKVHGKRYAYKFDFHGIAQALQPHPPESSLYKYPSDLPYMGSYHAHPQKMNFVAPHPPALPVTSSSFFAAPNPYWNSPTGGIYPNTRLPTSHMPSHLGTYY
The procedure, abridged:
as §1

Test [5] addresses ELF1 (Homo sapiens, UniProt P32519 1-619). Put shortly: as §1
For test [6], the target named is T5, EHF (Homo sapiens, UniProt Q9NZC4 1-300).
T5 sequence: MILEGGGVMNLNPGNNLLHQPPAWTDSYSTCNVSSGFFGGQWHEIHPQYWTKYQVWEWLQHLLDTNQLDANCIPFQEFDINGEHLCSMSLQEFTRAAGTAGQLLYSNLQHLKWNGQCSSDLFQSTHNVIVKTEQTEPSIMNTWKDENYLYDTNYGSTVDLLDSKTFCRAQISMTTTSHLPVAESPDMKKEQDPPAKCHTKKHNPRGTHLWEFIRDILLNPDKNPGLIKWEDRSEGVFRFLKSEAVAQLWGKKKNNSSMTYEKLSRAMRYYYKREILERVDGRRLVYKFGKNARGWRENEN
The procedure, abridged: as §1

Test [7] deals with SPI1 (Homo sapiens, UniProt P17947 1-270). Put shortly: as §1
Test [8] deals with SPIB (Homo sapiens, UniProt Q01892 1-262). The procedure, abridged: as §1
SPIB, sequence (Q01892 whole entry): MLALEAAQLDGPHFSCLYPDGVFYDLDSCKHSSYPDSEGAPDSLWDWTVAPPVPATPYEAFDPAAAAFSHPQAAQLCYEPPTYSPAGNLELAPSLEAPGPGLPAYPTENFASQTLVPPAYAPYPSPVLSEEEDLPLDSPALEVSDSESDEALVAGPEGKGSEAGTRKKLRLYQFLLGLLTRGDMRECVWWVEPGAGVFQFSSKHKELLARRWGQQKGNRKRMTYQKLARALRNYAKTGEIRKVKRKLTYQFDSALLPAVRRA
For test [9], the target named is T6, ELK3 (Homo sapiens, UniProt P41970 1-407).
T6 sequence: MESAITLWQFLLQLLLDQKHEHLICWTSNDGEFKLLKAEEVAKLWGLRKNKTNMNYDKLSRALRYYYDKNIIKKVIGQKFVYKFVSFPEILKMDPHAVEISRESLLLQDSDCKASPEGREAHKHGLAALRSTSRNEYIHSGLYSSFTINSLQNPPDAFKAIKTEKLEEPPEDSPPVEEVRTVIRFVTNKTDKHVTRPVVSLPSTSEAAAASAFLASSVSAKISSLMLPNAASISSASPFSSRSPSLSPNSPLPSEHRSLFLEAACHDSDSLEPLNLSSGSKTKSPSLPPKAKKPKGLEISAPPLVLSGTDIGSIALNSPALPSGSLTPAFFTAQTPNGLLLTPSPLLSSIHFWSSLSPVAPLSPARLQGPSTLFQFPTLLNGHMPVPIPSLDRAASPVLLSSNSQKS
Put shortly:
as §1

The target of test [10] is T7, FEV (Homo sapiens, UniProt Q99581 1-238).
T7 sequence: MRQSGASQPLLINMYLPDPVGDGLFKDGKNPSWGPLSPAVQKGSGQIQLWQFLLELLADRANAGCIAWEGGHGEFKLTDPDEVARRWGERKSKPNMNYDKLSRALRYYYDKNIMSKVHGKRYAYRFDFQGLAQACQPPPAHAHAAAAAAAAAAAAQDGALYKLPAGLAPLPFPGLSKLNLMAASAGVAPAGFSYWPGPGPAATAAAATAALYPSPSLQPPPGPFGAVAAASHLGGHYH
The procedure, abridged: as §1

The target of test [11] is ETV5 (Homo sapiens, UniProt P41161 1-510). The procedure, abridged: as §1
ETV5, sequence (P41161 whole entry): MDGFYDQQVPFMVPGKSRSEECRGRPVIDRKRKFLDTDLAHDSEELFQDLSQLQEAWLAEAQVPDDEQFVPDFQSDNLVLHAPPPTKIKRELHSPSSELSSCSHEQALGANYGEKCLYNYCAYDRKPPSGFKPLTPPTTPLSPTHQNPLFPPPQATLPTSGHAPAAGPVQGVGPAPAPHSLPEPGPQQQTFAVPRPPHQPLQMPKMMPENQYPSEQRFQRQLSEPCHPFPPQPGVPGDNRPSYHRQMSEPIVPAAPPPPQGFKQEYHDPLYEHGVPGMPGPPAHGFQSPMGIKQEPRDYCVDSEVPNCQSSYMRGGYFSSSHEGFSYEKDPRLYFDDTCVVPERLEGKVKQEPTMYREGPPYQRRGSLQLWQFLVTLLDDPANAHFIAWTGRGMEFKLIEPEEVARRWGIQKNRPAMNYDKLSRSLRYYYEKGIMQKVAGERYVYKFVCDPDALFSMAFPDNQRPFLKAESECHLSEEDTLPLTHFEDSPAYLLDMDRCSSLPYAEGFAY
Test [12] concerns the target T8, SPIC (Homo sapiens, UniProt Q8N5J4 1-248).
T8 sequence: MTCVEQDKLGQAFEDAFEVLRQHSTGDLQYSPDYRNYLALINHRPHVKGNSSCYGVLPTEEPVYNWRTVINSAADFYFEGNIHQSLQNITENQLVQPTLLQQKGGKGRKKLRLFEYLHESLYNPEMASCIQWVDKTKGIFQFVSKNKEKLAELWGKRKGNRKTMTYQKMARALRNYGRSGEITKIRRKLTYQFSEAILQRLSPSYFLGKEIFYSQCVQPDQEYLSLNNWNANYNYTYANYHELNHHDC
Put shortly:
as §1

Test [13] has as its target ELF4 (Homo sapiens, UniProt Q99607 1-663). The procedure, abridged:
as §1

Test [14] addresses T9, ELK4 (Homo sapiens, UniProt P28324-2 1-405).
T9 sequence: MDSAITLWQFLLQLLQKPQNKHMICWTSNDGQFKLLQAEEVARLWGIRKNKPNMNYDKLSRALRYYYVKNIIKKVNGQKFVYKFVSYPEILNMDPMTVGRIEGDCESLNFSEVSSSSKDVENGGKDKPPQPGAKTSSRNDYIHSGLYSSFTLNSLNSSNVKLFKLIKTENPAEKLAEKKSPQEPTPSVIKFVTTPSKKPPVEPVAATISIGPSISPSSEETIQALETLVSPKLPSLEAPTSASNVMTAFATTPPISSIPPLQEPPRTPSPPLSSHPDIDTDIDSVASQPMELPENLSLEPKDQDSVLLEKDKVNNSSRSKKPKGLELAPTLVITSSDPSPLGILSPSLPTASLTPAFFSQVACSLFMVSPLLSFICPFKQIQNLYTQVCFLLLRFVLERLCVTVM
The procedure, abridged:
as §1

Test [15] has as its target T10, ETV2 (Homo sapiens, UniProt O00321 1-342).
T10 sequence: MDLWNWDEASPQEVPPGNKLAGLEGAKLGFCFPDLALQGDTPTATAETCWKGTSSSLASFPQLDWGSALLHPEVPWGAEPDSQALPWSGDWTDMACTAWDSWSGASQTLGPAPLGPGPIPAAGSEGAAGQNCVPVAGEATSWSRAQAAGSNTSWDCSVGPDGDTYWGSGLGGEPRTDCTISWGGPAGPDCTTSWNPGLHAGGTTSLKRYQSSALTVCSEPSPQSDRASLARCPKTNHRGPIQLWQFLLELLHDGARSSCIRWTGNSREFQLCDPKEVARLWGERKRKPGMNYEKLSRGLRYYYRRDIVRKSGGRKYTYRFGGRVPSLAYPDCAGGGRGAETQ
The procedure, abridged: as §1

The target of test [16] is T11, ELF3 (Homo sapiens, UniProt P78545 1-371).
T11 sequence: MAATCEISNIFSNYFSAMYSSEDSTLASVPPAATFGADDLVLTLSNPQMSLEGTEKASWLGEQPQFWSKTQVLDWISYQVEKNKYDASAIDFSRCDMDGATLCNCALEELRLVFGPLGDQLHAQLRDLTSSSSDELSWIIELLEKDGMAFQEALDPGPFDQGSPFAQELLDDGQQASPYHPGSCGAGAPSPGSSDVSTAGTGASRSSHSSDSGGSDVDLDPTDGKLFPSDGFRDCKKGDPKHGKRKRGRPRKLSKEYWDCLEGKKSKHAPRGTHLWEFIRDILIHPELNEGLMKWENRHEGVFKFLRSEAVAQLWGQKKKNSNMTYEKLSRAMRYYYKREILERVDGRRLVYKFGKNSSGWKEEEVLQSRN
The procedure, abridged:
as §1

Test [17] deals with CRX (Homo sapiens, UniProt O43186 1-299). Put shortly: as §1
CRX, sequence (O43186 whole entry): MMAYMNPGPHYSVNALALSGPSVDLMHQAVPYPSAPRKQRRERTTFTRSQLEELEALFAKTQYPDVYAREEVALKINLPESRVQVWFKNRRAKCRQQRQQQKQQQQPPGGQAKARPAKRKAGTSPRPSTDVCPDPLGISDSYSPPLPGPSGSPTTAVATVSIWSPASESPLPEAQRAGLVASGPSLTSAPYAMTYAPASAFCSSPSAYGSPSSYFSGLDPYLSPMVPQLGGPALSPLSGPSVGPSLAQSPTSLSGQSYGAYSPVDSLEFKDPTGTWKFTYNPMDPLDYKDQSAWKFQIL
In test [18] the target is ETV1 (Homo sapiens, UniProt P50549 1-477). The procedure, abridged:
as §1

ETV1, sequence (P50549 whole entry): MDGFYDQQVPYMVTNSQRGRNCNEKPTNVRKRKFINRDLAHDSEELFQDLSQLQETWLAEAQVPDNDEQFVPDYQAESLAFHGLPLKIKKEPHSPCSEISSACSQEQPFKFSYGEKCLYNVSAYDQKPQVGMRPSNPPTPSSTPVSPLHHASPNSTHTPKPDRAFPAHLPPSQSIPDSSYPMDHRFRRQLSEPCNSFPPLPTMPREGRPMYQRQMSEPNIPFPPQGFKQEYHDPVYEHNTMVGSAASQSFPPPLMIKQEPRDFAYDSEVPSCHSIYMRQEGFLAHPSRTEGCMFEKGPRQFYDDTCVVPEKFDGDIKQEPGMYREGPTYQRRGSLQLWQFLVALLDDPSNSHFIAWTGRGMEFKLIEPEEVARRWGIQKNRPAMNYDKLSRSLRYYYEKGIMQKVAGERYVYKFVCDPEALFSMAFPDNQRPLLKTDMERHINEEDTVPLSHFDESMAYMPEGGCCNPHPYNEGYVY
ELF4, sequence (Q99607 whole entry): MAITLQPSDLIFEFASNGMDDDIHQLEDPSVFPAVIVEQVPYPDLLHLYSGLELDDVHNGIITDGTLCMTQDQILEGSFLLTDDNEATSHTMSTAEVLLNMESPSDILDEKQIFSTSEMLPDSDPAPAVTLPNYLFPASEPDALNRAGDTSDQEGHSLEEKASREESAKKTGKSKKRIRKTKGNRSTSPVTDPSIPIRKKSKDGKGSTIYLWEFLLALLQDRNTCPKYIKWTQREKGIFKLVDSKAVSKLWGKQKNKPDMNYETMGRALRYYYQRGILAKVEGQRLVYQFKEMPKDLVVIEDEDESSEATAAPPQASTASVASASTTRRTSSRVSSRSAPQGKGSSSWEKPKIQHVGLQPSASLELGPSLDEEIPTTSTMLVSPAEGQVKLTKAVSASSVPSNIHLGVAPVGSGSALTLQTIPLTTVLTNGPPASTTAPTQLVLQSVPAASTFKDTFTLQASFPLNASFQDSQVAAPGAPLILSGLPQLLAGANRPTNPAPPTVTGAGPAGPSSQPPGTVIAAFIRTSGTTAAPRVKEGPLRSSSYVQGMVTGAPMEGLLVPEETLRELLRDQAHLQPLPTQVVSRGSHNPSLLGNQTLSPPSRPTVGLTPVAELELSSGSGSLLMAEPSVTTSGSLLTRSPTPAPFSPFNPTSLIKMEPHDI
ELF1, sequence (P32519 whole entry): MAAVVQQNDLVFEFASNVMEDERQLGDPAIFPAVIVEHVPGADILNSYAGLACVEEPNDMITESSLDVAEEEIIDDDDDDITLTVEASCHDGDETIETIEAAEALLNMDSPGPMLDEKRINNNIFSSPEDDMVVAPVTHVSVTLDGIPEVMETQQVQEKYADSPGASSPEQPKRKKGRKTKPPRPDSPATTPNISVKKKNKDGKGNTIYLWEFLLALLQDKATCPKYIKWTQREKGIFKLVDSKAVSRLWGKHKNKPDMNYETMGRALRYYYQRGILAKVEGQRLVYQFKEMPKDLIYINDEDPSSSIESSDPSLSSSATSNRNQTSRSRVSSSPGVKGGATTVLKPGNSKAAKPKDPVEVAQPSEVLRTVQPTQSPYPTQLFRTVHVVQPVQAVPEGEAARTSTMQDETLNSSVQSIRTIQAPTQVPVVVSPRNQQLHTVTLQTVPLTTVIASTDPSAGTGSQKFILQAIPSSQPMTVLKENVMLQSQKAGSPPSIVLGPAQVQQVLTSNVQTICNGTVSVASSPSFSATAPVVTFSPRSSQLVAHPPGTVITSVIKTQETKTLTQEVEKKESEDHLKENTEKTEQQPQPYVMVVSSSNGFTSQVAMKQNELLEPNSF

As to TACAGG, the binding signal in [1] was 1.32 fold enrichment (6-mer frequency, TF over GST control); in test [2], 1.16 fold enrichment (6-mer frequency, TF over GST control); in test [3], 1.21 fold enrichment (6-mer frequency, TF over GST control); in test [4], 1.22 fold enrichment (6-mer frequency, TF over GST control); in test [5], 1.13 fold enrichment (6-mer frequency, TF over GST control); in [6] it was 1.17 fold enrichment (6-mer frequency, TF over GST control). Also, the binding signal in test [7] is 1.12 fold enrichment (6-mer frequency, TF over GST control); in test [8] it was 1.2 fold enrichment (6-mer frequency, TF over GST control); in test [9], 1.03 fold enrichment (6-mer frequency, TF over GST control); in [10], 1.23 fold enrichment (6-mer frequency, TF over GST control); in test [11] it was 1.24 fold enrichment (6-mer frequency, TF over GST control); in test [12], 1.2 fold enrichment (6-mer frequency, TF over GST control). For the same sequence, the binding signal in [13] was 1.14 fold enrichment (6-mer frequency, TF over GST control); in test [14] it was 1.26 fold enrichment (6-mer frequency, TF over GST control); in test [15], 1.15 fold enrichment (6-mer frequency, TF over GST control); in test [16] it was 1.15 fold enrichment (6-mer frequency, TF over GST control); in test [17], 1.08 fold enrichment (6-mer frequency, TF over GST control); in test [18], 1.15 fold enrichment (6-mer frequency, TF over GST control).

On to ACCCCC, for which the binding signal in [1] was 1.17 fold enrichment (6-mer frequency, TF over GST control); in [2], 1.16 fold enrichment (6-mer frequency, TF over GST control); in [3] it was 1.21 fold enrichment (6-mer frequency, TF over GST control); in test [4] it was 1.16 fold enrichment (6-mer frequency, TF over GST control); in test [5], 1.09 fold enrichment (6-mer frequency, TF over GST control); in [6], 1.12 fold enrichment (6-mer frequency, TF over GST control). For the same sequence, the binding signal was 1.14 fold enrichment (6-mer frequency, TF over GST control) in [7]; 1.21 fold enrichment (6-mer frequency, TF over GST control) in [8]; 1.18 fold enrichment (6-mer frequency, TF over GST control) in test [9]; 1.19 fold enrichment (6-mer frequency, TF over GST control) in test [10]; 1.18 fold enrichment (6-mer frequency, TF over GST control) in test [11]; 1.12 fold enrichment (6-mer frequency, TF over GST control) in test [12]. In addition, the binding signal in test [13] is 1.2 fold enrichment (6-mer frequency, TF over GST control); in test [14] it was 1.28 fold enrichment (6-mer frequency, TF over GST control); in test [15], 1.05 fold enrichment (6-mer frequency, TF over GST control); in test [16] it was 1.29 fold enrichment (6-mer frequency, TF over GST control); in test [18], 1 fold enrichment (6-mer frequency, TF over GST control).
